This is an account of results in PubChem BioAssay.

Records with an inconclusive call do not appear. The source made the active and inactive calls.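 How the source made its calls, unless noted: active means inhibition over a set limit, the all-compound mean plus 3 SD, in both replicate runs; inconclusive means over that limit in just one replicate run; inactive means at or under that limit in both runs.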

Assay [1] is described as follows: reducers of endogenous Her2 protein level, primary screen, SKBR3 breast tumor cells, AlphaScreen, ATP viability (AID 461;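 active means Her2 level under about 52% in both replicate screens, with viability over 70% of control, limit read from the data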;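 on Her2 level: lower value means less Her2 protein in the cells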;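 on viability: percent of carrier control wells set as 100% viability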). Conditions: 18-24 h, measured here: SKBR3 viability, ATP luminescence, at 10 µM.
In assay [2] the target is Receptor tyrosine-protein kinase erbB-2 (Homo sapiens) (UniProt P04626). The assay is described as above. Conditions: 18-24 h, at 10 µM, stronger effect = lower value.
A short description of assay [3]: SK-BR-3 cell growth inhibitors, pilot screen, 24 h, human (AID 572;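 active means viability at or below 10% of carrier control in both of two separate runs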;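 further: compound exposure lasted between 18 and 24 h rather than exactly 24 h; 100% = carrier-treated control wells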). Conditions: SK-BR-3 viability, CellTiter-Glo luminescence, at 10 µM, stronger effect = lower value. In general terms: Cellular ATP, detected with luciferase, serves as a proxy for viable cell number.
The nature of assay [4]: HUVEC growth inhibition – cell-based, human, primary screen (AID 575;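 active means viability at or below 30% in both replicate assays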;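 further: 100% = median of untreated cell wells with 0.1% DMSO on each plate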). To be noted: HUVEC proliferation, CellTiter-Glo luminescence, 72 h; at 10 µM; stronger effect = lower value.
Assay [5] in a line: growth inhibitors of H69AR lung tumor, primary screen, human, duplicate replicates (AID 580;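 active means viability at or under a set limit in both replicates, limit being median viability minus 3 SD, cut at about 48% in these data, passing the limit was not always enough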;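 further: 100% = mean luminescence of untreated wells and 0% = no signal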). To be noted: H69AR lung tumor cells viability, ATP luminescence, 72 h; at 10 µM; stronger effect = lower value.
Assay [6] in a line: reversal of MRP1-mediated doxorubicin resistance, pilot screen, H69AR cells, doxorubicin co-treatment (AID 601;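 active means viability loss from added drug above about 55%, and viability with drug at most 40%, in both replicates, limit read from the data, passing the limit was not always enough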). To be noted: CellTiter-Glo, 72 h, at 10 µM; for differential viability (reversal): stronger effect = higher value.
A short description of assay [7]: 384-well plate pilot, post-Golgi transport modulator project, inhibition of yeast transport mutant growth (AID 636; in the data active means inhibition above about 31%). Conditions: absorbance 615 nm, about 18 h, stronger effect = higher value.
Assay [8] can be described thus: growth suppression of yeast trafficking mutant, preliminary HTS, modulators of trafficking downstream of Golgi apparatus project, 1536-format plate, OD 615 nm (AID 637; in the data active means inhibition above about 30%). To be noted: yeast transport mutant growth, absorbance 615 nm, 18 h; stronger effect = higher value.
Assay [9] can be described thus: OD615 S. cerevisiae growth inhibition, permissive medium, pilot counter-assay, permissive growth control for S. cerevisiae lifespan shortening project (AID 705;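 active means growth inhibition above 25% in both replicates, a cutoff set 3 SD above the mean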). To be noted: OD615, 24 h, at 10 µM, stronger effect = higher value.
Assay [10] can be described thus: Restrictive medium S. cerevisiae growth inhibition, OD615, pilot screen of yeast lifespan reduction project, restrictive growth control (AID 706;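 active means growth inhibition above a set limit, 3 SD over mean compound inhibition, in both replicates, cut at about 43% in these data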;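 further: modified DeaD lifespan yeast strain shifted to restrictive glucose medium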). To be noted: OD615, 48 h, at 10 µM, stronger effect = higher value.
A short description of assay [11]: viability gain of MRP-1-high H69AR cells under doxorubicin, pilot screen, MRP-1 activator project, CellTiter-Glo, duplicate (AID 807;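 active means viability increase at or above a cutoff of the median across tested compounds plus 3 SD, cut at about 8.5% in these data, passing the limit was not always enough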;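 further: compound pretreatment 18-22 h then 72 h combined with doxorubicin; 0% = doxorubicin alone and 100% = vehicle without doxorubicin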). Conditions: H69AR viability with doxorubicin, CellTiter-Glo luminescence; at 10 µM; stronger effect = higher value.
Assay [12] in a line: growth suppression of beta-catenin knockout HCT116, pilot screen, human colon tumor cells (AID 823;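 active means cell viability at or below a set limit in both duplicate runs, the limit being the all-compound median minus 4 SD, cut at about 23% in these data, passing the limit was not always enough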;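 further: 0% = wells killed by 20 µM Hyamine and 100% = untreated DMSO cell wells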). Conditions: CellTiter-Glo, 60 h, at 10 µM, stronger effect = lower value.
The nature of assay [13]: growth suppression of PTEN-deleted HCT116, pilot screen, cell-based, HCT116 clonal line, CellTiter-Glo (AID 824;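 active means viability at or below 27.92% in each of two runs, the all-compound median minus 4 SD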;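 further: 0% = 20 µM Hyamine control and 100% = vehicle cell control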). Conditions: 60 h, at 10 µM, stronger effect = lower value.
Assay [14] can be described thus: inhibitors of the yeast RAM network, pilot screen, dse1pr::URA3 reporter, 5-FOA selection (AID 869).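 Further: 0% = DMSO wells with no growth and 100% = 10 µM 1-NA-PP1 with full growth; RAM network block rescues cells from 5-FOA so hits raise OD615 growth.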 To be noted: S. cerevisiae dse1pr::URA3 5-FOA growth, OD615, 2 d; at 10 µM; stronger effect = higher value; strain carries analog-sensitive mutant Cbk1 kinase.
Assay [15] can be described thus: RAM signaling pathway blockade in yeast – S. cerevisiae, Pdr1DBD-CYC8 efflux-inhibited sensitized strain, primary screen (AID 1298;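 active means RAM network inhibition above 8.4% in each of two replicates, 3 SD over the compound average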;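 further: 0% = DMSO untreated cells without growth and 100% = 10 µM 1-NA-PP1 full growth; higher means more yeast growth rescued from 5-FOA killing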). To be noted: S. cerevisiae cbk1-as DSE1-URA3 strain, 5-FOA growth OD615, 2 d; at 50 µM; stronger effect = higher value.
Setting [16] is: H69AR cells + 2 uM doxorubicin, measured here: viability with 2 uM doxorubicin, stronger effect = lower value.
Where [17] appears, read: H69AR cells, compound alone cytotoxicity.

Sequence of Receptor tyrosine-protein kinase erbB-2 (Homo sapiens) (P04626 whole entry, looked up): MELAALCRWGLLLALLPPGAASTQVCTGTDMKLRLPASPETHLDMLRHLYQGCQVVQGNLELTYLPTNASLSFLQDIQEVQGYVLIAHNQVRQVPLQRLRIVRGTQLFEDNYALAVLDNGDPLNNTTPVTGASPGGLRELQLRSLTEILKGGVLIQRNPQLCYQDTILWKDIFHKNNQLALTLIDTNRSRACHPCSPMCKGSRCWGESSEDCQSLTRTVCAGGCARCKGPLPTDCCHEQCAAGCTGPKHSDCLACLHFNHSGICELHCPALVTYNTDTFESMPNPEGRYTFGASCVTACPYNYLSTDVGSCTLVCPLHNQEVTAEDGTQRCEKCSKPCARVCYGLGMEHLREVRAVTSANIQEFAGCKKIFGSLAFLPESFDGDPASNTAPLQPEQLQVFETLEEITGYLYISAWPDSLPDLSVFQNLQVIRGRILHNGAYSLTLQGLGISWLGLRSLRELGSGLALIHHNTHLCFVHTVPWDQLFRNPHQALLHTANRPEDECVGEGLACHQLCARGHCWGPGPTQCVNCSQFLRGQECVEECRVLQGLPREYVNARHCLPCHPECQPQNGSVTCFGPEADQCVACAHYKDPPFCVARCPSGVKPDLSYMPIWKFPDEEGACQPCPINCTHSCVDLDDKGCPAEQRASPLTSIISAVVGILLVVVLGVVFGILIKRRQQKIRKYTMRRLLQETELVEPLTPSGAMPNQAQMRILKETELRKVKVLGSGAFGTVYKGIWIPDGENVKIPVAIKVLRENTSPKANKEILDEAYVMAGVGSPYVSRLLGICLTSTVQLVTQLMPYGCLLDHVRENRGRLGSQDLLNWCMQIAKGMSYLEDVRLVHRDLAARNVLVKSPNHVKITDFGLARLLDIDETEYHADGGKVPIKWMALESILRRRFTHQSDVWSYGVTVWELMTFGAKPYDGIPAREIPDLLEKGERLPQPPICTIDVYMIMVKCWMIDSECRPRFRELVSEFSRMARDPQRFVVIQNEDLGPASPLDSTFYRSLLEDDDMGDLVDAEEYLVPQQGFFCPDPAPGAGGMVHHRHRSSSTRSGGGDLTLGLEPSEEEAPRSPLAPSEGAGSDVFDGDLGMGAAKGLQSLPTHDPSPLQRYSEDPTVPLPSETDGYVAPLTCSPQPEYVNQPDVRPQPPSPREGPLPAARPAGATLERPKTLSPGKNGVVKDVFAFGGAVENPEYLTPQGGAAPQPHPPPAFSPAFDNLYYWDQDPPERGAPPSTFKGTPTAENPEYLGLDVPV

Turning to `COc1ccc(C(C)N2CC34C=CC(O3)C(C(=O)OCC(C)C)C4C2=O)cc1` (stereo not given), the viability in assay [1] is 103%; in assay [3] it was 103% (inactive); in assay [4], 97.2% (inactive); in [5] it was 85.1% (inactive); in [6] (setting [16]), 81.9%; in [6] (setting [17]) it was 85.1%. Moreover, the viability in assay [12] was 103% (inactive); in assay [13], 88.5% (inactive). Also, the Her2 level in [2] was 89.5% (inactive). In addition, in [6] (H69AR cells + 2 uM doxorubicin), the differential viability (reversal) was 3.22% (inactive). Moreover, the results for the inhibition in assay [7], in assay [8] and in assay [14] were -4.27% (inactive), -2.33% (inactive) and 1.82% (inactive), respectively. The growth inhibition in assay [9] was -0.88% (inactive); in assay [10], -7.06% (inactive). In assay [11], the viability increase is -2.51% (inactive). In addition, in [15], the RAM network inhibition is 4.69% (inactive).
As to `CCOc1ccc2nc(Nc3nc4c(c(=O)[nH]3)CCC4)nc(C)c2c1`, the viability in assay [1] was 99.5%; in assay [3] it was 99.5% (inactive); in assay [4], 98.4% (inactive); in [5], 103% (inactive); in assay [6] (setting [16]) it was 97.7%; in assay [6] (setting [17]), 103%. The viability in [12] is 93.8% (inactive); in assay [13], 96.4% (inactive). Also, the Her2 level in assay [2] is 99% (inactive). In assay [6] (H69AR cells + 2 uM doxorubicin), the differential viability (reversal) is 5.67% (inactive). In addition, the inhibition in assay [7] is -4% (inactive); in assay [8], 1.83% (inactive); in assay [14] it was 1.01% (inactive). The growth inhibition in assay [9] was -9.17% (inactive); in assay [10], 9.05% (inactive). For the same compound, the viability increase in assay [11] was 0.54% (inactive). The RAM network inhibition in [15] is 3.45% (inactive).
For `CC(C)CNc1oc(-c2ccc(F)cc2)nc1C#N`, the viability in [1] was 108%; in assay [3], 108% (inactive); in [4], 103% (inactive); in [5] it was 94.2% (inactive); in assay [6] (setting [16]), 92.5%; in assay [6] (setting [17]) it was 94.2%. For the same compound, the viability in [12] is 101% (inactive); in assay [13], 84.7% (inactive). Further, the Her2 level in assay [2] is 110% (inactive). For the same compound, in [6] (H69AR cells + 2 uM doxorubicin), the differential viability (reversal) is 1.69% (inactive). Further, the inhibition in assay [7] is -7.47% (inactive); in assay [8] it was -4.1% (inactive); in assay [14] it was 0.19% (inactive). Further, the growth inhibition in assay [9] was -15.3% (inactive); in assay [10] it was -11.5% (inactive). Besides, the viability increase in assay [11] is 1.69% (inactive). For the same compound, the RAM network inhibition in assay [15] was 5.05% (inactive).
Turning to `COc1ccc(C(=O)c2ccc(OC)c(N)c2)cc1N`, the viability was 119% in [1]; 119% (inactive) in assay [3]; 49% (inactive) in [4]; 16.9% (active) in [5]; 63.2% in assay [6] (setting [16]); 16.9% in assay [6] (setting [17]). In addition, the viability is 15.2% (active) in assay [12] and 17% (active) in assay [13]. The Her2 level in [2] is 86% (inactive). Besides, the differential viability (reversal) in [6] (H69AR cells + 2 uM doxorubicin) is -46.3% (inactive). The inhibition in assay [7] was 1.3% (inactive); in assay [8] it was -1.31% (inactive); in assay [14] it was 2.53% (inactive). The results for the growth inhibition in assay [9] and in [10] were -20% (inactive) and -17.8% (inactive), respectively. In addition, the viability increase in assay [11] was -6.12% (inactive). Further, in assay [15], the RAM network inhibition was 2.22% (inactive).
For `CC1CCc2nn(CC(=O)NCCN3CCCCC3C)cc2C1` (stereo not given), the viability in assay [1] is 85%; in [3], 85% (inactive); in [4], 103% (inactive); in [5], 90% (inactive); in assay [6] (setting [16]), 92.6%; in assay [6] (setting [17]), 90%. Further, the viability in assay [12] is 101% (inactive); in assay [13], 98.5% (inactive). In addition, the Her2 level in [2] was 104% (inactive). Moreover, the differential viability (reversal) in assay [6] (H69AR cells + 2 uM doxorubicin) is -2.58% (inactive). Also, the inhibition in assay [7] is -2.18% (inactive); in assay [8], 0.83% (inactive); in [14], 2.96% (inactive). For the same compound, the values for the growth inhibition in [9] and in assay [10] were 0.05% (inactive) and -11% (inactive), respectively. In addition, the viability increase in [11] was -1.56% (inactive). The RAM network inhibition in assay [15] was 1.89% (inactive).

A word on the viability: it is a read-out of living cells in per cent, often relative to untreated cells. As usually defined, the inhibition is the change of the read-out against control, counted positive when it falls.
